Screening data (PubChem BioAssay)
L3MBTL1 inh: blocks human L3MBTL1. Q9Y468. AlphaScreen L3MBTL1–H3K9me1 peptide binding. Potency, µM (highest dose often 57.1 µM), for inactives: at the highest dose activity, negative = inhibition, hits mostly inhibitors. hit rate 0.66% among 230,000; also: % is scaled to controls: 0 for no effect and ±100 for the full control effect; nearly all actives have a fitted effect of over 60% in size
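L3MBTL1 50 nM + b-AHA-H3(1-15)K9me1 75 nM, 30 min RT; compound added, 30 min RT; streptavidin donor/Ni-chelate acceptor beads 10 ug/mL each final, 30 min RT dark; AlphaScreen read.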
G9a block: inhibitors of human histone lysine methyltransferase G9a | Q96KQ7 | G9a H3K9 monomethylation, AlphaScreen, 2 h | Potency, µM (titrated, usually from 102 µM), inactives show at the highest dose activity, negative = inhibition, hits mostly inhibitors | hit rate 8.8% among 350,000 | AID 504332; also: % is scaled to controls: 0 for no effect and ±100 for the full control effect; nearly all actives have a fitted effect of over 75% in size
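Chemiluminescent proximity detection of H3K9 monomethylation, read after 10 min bead incubation in the dark. Reaction: 20 nM G9a, 500 nM biotin-H3K9 peptide, 20 uM SAM cofactor, 2 h, room temperature, following 15 min enzyme-compound preincubation.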
JMJD2A Tudor: JMJD2A Tudor domain (human) inhibition; AlphaScreen JMJD2A-Tudor / H3K4me3 peptide binding; O75164; hit rate 4.4% among 390,000; Potency, µM (titrated, usually from 114 µM), inactives show top-dose activity change, negative = inhibition, most hits filed as inhibitors; also: % is scaled to controls: 0 for no effect and ±100 for the full control effect; nearly all actives have a fitted effect of over 50% in size
Target sequence (O75164 whole entry, looked up, the tested form may be a part): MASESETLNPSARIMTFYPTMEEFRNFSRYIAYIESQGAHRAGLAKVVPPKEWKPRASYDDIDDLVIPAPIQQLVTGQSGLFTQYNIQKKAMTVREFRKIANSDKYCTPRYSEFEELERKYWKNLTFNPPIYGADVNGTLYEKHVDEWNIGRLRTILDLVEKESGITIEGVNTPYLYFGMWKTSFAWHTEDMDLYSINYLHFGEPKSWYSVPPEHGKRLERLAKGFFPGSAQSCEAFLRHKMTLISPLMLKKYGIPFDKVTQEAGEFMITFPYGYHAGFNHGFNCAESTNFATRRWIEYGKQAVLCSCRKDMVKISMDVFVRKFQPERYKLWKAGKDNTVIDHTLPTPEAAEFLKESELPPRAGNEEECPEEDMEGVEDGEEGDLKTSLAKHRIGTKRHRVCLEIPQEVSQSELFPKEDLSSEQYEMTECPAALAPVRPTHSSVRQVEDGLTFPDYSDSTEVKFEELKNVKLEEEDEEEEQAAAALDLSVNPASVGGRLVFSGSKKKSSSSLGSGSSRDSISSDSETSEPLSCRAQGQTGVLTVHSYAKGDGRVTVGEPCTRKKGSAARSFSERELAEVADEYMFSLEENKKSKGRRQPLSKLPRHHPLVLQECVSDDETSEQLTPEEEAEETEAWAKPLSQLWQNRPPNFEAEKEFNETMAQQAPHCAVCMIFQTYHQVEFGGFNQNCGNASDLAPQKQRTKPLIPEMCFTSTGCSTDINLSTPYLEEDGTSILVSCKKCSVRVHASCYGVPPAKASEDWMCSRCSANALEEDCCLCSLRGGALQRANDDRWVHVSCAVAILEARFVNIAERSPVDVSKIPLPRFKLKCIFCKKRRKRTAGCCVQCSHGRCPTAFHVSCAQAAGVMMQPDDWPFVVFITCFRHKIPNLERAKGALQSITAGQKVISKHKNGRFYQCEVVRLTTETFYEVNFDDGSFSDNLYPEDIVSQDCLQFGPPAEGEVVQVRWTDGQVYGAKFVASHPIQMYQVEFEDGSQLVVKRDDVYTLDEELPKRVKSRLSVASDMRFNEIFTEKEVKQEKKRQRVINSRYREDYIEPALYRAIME
BAZ2B block: BAZ2B (human) inhibition | Q9UIF8 | AlphaScreen BAZ2B-H3K14Ac peptide displacement | Potency, µM (doses to about 114 µM), for inactives: at the top dose activity change, negative = inhibition, most hits filed as inhibitors | hit rate 4.4% among 360,000 | AID 504333; also: % is scaled to controls: 0 for no effect and ±100 for the full control effect; nearly all actives have a fitted effect of over 60% in size
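Multi-concentration screen (max 110 uM) measuring displacement of acetylated histone H3 peptide from BAZ2B by AlphaScreen, using 50 nM protein, 50 nM peptide and 10 ug/mL streptavidin donor plus Ni-chelate acceptor beads.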
Sfp inh: inhibitors of Bacillus subtilis Sfp phosphopantetheinyl transferase; Q9F4F7; Biochemical Sfp PPTase activity, qHTS; Potency, µM, without a hit: largest response in the series, negative = inhibition, actives largely listed as inhibitors; hit rate 3.5% among 310,000;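 also: the enzyme is Sfp with the accession as filed and its product quenches rhodamine fluorescence; 0% = enzyme reaction without inhibitor and -100% = no enzyme wells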
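Buffer: 50 mM Hepes-Na pH 7.6, 10 mM MgCl2, 0.01% Nonidet P-40, 0.01% BSA. Enzyme 15 nM, pre-exposed to compound 15 min; substrates then added and fluorescence change tracked over 30 min.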
HP1b chromo inh: blocks HP1-beta chromodomain binding to methylated histone tails; P83916; AlphaScreen HP1-beta / biotin-H3K9me3 peptide binding; Potency, µM (highest dose often 114 µM), for inactives: top-dose activity change, negative = inhibition, usual class: inhibitors; hit rate 0.56% among 390,000; also: nearly all actives have a fitted effect of over 70% in size
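AlphaScreen: HP1-beta (50 nM) preformed 30 min with biotin-H3(1-18)K9me3 peptide (50 nM) in PBS pH 7.4, 0.01% Tween-20. Compound added for 30 min at RT, then streptavidin donor/nickel chelate acceptor beads (10 ug/mL) for 30 min.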
* = called active by the depositor; ? = inconclusive; nt = no result given; [ ] = another dose, or the depositor's remark. An excerpt weighted towards active compounds, which were near 12% of everything screened. Calls follow the shape of the dose curve; as a rule, active = well fitted curve in the direction sought with a large enough effect; inconclusive = small, poorly fitted or top-dose-only effect, or another doubt; inactive = no such curve, though single readings can be large; an effect the other way counts as inactive or inconclusive. Potency is read from the fitted curve at half-maximal effect.

SMILES	L3MBTL1 inh	G9a block	JMJD2A Tudor	BAZ2B block	Sfp inh	HP1b chromo inh
O=C(O)C(Cc1ccccc1)N1C(=O)c2ccccc2C1=O (stereo not drawn)	nt	4%	-14%	-1%	36%	37%
Clc1ccc(/C=N/N2CCN(Cc3ccccc3Cl)CC2)cc1	-17%	?	45µM*	35µM*	-14%	-10%
Nc1ccc2c(c1)-c1ccccc1S(=O)(=O)N2	?	32µM*	?	?	-16%	-6%
C=CCN1CCN(C(c2ccccc2)c2nnnn2CCC(C)C)CC1 (stereo not drawn)	10%	50µM*	3.2µM*	?	1%	51%
Cc1ccc(-c2nn(-c3cc(Cl)ccc3[N+](=O)[O-])c(=O)c3ccccc23)cc1C	-14%	-5%[0.501 µM]	?	45µM*	-16%	?
Cc1ccccc1Nc1c(-c2cccnc2)nc2ccccn12	nt	4%	-7%[11.4 µM]	-31%	10%	38%
Cc1n[nH]c(=O)nc1NCCc1ccccc1	nt	89µM*	21%	-5%	0%	16%
CC(C)Oc1ccc2ccccc2c1CNC[C@H]1O[C@@H](n2cnc(C(N)=O)n2)[C@H](O)[C@@H]1O	nt	nt	-16%	nt	nt	17%
Cc1cc(C)c(OCC(O)CN2CCN(C(=O)c3ccccc3)CC2)c(C)c1 (stereo not drawn)	nt	20µM*	22µM*	?	-18%	?
CN1/C(=N\O)c2cccc3cccc1c23	19%	32µM*	17%	4%	-24%	-13%
Cc1cccc(OCCNc2cc(N3CCOCC3)ccc2[N+](=O)[O-])c1	-23%	10µM*	?	?	13%	-19%
Cc1ccc(C(=O)OCC(=O)Nc2ccccc2)cc1NC(=O)c1ccco1	2%	8%[59 µM]	5%	nt	10%	15%
Cc1sc2ncn(CC(=O)N3CCC(C(N)=O)CC3)c(=O)c2c1S(=O)(=O)N1CC(C)CC(C)C1 (stereo not drawn)	nt	-1%	100µM*	3%	14%	-95%
Cc1c(C(=O)OC2CCCC2)[nH]c2c1C(=O)CC(c1ccc(C(C)(C)C)cc1)C2 (stereo not drawn)	nt	4%[59 µM]	-21%	0%	nt	21%
COc1cccc(Nc2nc(NCC3CCCO3)c3ccccc3n2)c1 (stereo not drawn)	nt	45µM*	-35%	-31%	25µM*	-6%
CCn1c(SCc2ccccc2Cl)nc(=O)c2c(C(=O)OC)cc(C3CC3)nc21	nt	-23%[59 µM]	-33%	-19%	nt	15%[57 µM]
CCOC(=O)C1=C(C(F)(F)F)Nc2ncnn2C1c1cccc(OC)c1OC (stereo not drawn)	5%	3%[59 µM]	-6%	2%	-6%	33%
CN(C)c1oc(-c2ccc(Cl)cc2)nc1S(=O)(=O)c1ccccc1	-3%	-18%[59 µM]	79µM*	?	-17%	?
COCCCNC1=C(Cl)C(=O)c2ccccc2C1=O	-16%	40µM*	?	35µM*	1%	?
CCCN(C(=O)CSc1nc2cc(S(=O)(=O)N(CC)CC)ccc2o1)C1CCS(=O)(=O)C1 (stereo not drawn)	-11%	1%[0.501 µM]	-13%	1%	nt	-2%
CN(C)c1ccc(NC(=O)c2ccc(COc3cccc(Cl)c3)o2)cc1	nt	?	13µM*	10µM*	?	?
CCCCn1c2ccccc2c2nnc(SCC(=O)Nc3ccc(NC(C)=O)cc3)nc21	nt	?	?	-12%	nt	6%
O=C(COC(=O)c1ccc2ncsc2c1)NC(=O)C1CCCCC1	nt	nt	-11%	nt	nt	43%
Cc1ccc(-c2csc(NC(=O)/C=C/c3ccco3)c2C(=O)O)cc1	?	nt	?	79µM*	28µM*	26%
C[N+]1=C(/C=C/Nc2ccccc2Cl)C(C)(C)c2ccccc21	4%	7.9µM*	?	-34%	-15%	-21%
SMILES	L3MBTL1 inh	G9a block	JMJD2A Tudor	BAZ2B block	Sfp inh	HP1b chromo inh
Cc1ccc(C(O)C2=CCCC2=O)cc1 (stereo not drawn)	nt	nt	nt	nt	-1%	nt
Cc1ccc(NC(=O)CN2C(=O)S/C(=C\c3ccc(C(=O)O)cc3)C2=O)cc1	2%	2%	?	56µM*	-7%	28%
Cc1nnc(N/N=C/c2cc(C)n(-c3ccc(F)cc3)c2C)n1N	-15%	?	-30%	50µM*	45µM*	2%
O=C1CSC(=S)N1/N=C/c1c(F)cccc1F	nt	50µM*	?	-20%	?	-39%
Cc1nc2cc(Cl)ccc2c(=O)n1Cc1ccncc1	nt	20%	-15%	3%	15%	23%
Cc1ccc(NC(=O)C2CC2C)cc1S(=O)(=O)N1CCOCC1 (stereo not drawn)	4%	-10%[2.33 µM]	-1%	5%	nt	15%
COc1ccc(CNC(=O)c2nc(SCc3ccccc3F)ncc2Cl)cc1	nt	-10%[59 µM]	-14%	3%	nt	41%
Cn1c(=N)n(CC(O)c2ccco2)c2ccccc21 (stereo not drawn)	-2%	2%[59 µM]	9%	4%	89µM*	20%
Cc1ccc[n+](-c2[nH]c(=O)sc2/C=N/N=C(\[O-])CCn2c3ccccc3c3ccccc32)c1	-1%	0%	-17%	-23%	?	-10%
CN(CCO)c1nc(N)c2c(N)nc3c(c2c1C#N)CC(=O)N3Cc1cccs1	15%	?	-7%	-26%	?	34%
COC(=O)CCCC(=O)OC	-2%	nt	-6%	nt	nt	11%
O=C(O)CNC(=O)c1ccc(NC(=O)/C(=C/c2cccc([N+](=O)[O-])c2)NC(=O)c2ccco2)cc1	nt	18%	-1%	-13%	7%	24%
O=C(CSc1nc2ccccc2n1CCc1ccccc1)N1CCOCC1	-12%	50µM*	-3%	6%	5%	39%
Cc1ccc(-c2nc3ccccc3c(=O)n2NC(=S)N(C)C)cc1	6%	4µM*	-11%	7%	22µM*	?
COc1cc(/C=C/C(=O)Nc2ccc(C)cc2)cc(OC)c1OC	-3%	-3%[59 µM]	-14%	-33%	-2%	12%
O=C(C[n+]1ccccc1)N/N=C/c1cc(Br)cc(Br)c1O	nt	-12%	22µM*	10µM*	3%	27%
COc1ccc(NC(=S)NCCC(c2ccccc2)c2ccccc2)c(OC)c1	-20%	?	-36%	?	?	-7%
ON(CCc1ccccn1)CCc1ccccn1	nt	nt	14µM*	nt	nt	-6%
CC(C)(C)c1ccc(C(=O)Nc2ccc(C(=O)NCc3cccnc3)cc2)cc1	nt	?	-28%	5%	-21%	7%
O=C(Cc1sc(-c2ccccc2)nc1-c1ccccc1)Nc1ccccc1	nt	12%[12.7 µM]	-11%	-4%	9%	26%
O=C(NCC(=O)N1CCC(Cc2ccccc2)CC1)c1ccc(Cl)cc1	nt	-5%	-6%	1%	3%	30%
CC(Oc1ccccc1F)C(=O)NNC(=O)CCNC(=O)c1ccccc1Cl (stereo not drawn)	nt	4%	-1%	-3%	17%	25%
